Laboratory results: the OligoGym collection

molecular target: PLA2R1; experiment: pooled miR-30 sensor sort-seq; sequence = guide strand; conditions: shRNA
Also: reference of the scale not given here.

Sequence | sensor-assay potency score (higher = more potent)
TTTCTGAGCACAACTCTGGGTG | -0.349
TATCACAACCTACTTCTGCAGA | -0.52
TTATCTGTGGTGAACAGTCCAA | -0.19
TTTTCTTCTAAATATACTGTAC | -0.623

molecular target: PLAA; experiment: as above; conditions: shRNA

Sequence | sensor-assay potency score (higher = more potent)
TAGACTGAGCTGGAAGTCGGAT | -0.595
TTAACTTCTTCTCTTCAGGTGC | 0.5
TAACACTCCACTGATAGGCTTC | 0.424
TATTGTGGTCATTTCCACCGGT | 0.536
TAGGTCTTGTACTACTTCCAAG | -1.39
TTATTTGAGAATCAACACCTAA | -0.576
TAATTAGTGACAAACATTGGGC | -0.357
TTAGTGACAAACATTGGGCTTT | 0.657
TTTAACAGTCTTGTCTGCTGAT | 0.5
TAAATCTACAGCATTCACTTAC | -0.27
TATACTTCAAGACACTCGCCAG | -0.398
TTTTAGATGCAGCTGATCGGTA | -0.655

molecular target: PLB1; experiment: as above; conditions: shRNA

Sequence | sensor-assay potency score (higher = more potent)
TTATCTTCCAGTCTTCCTGAAA | -0.752
TTGAAAGTCAAGTTGCAGGTTC | 0.551
TACAGATTCGAATCTGTGCAGT | -0.43
TATTGTTCCAGAGAGCACTGGC | 0.63
TACTGTGTGGTGACATCGGGGA | 0.115
ATACTGTGTGGTGACATCGGGG | -1.03
TCTATGATCATCTTTCATCTTC | 0.303
TAGTGGACCAGATCATTGCAGA | -0.927
TTGATCTTGTTTTCAAACTTAT | -0.907
TTGTTGGAGGTAGTCTTGCGGC | -0.878
TAAGGTGGTCACATTCTCCAGG | 0.024
TATTATCTTCCAGTCTTCCTGA | 0.718

molecular target: PLCB3; experiment: as above; conditions: shRNA

Sequence | sensor-assay potency score (higher = more potent)
TATTCCACAAACTCCATGGGGC | -0.0487
TTGTCTGCTGAGAACATCTTCA | -0.392
AAGAACACTGTGTTCACCGGGT | 0.656
TACTTTTCGATGAGCAGCCGGG | -0.993
TTCGTTGAGTCTCGGGTCGCGT | -0.421
TTGCGCAGGAAGGTGTTCCGGG | -0.298
TAGTTGGAGGAGTCCACGCGGG | -1.09
ATGAAGTTCAAGAACACTGTGT | 0.354
TTGAATAGCTCCTCAGACCAGA | -0.311
TTTGATGAACTTACTCCCGCGC | 0.0652
TTCGATGTAGTTGACAAGCGTG | -0.63
TTGTATTCCACAAACTCCATGG | -0.418
